# Screens: PubChem, National Center for Advancing Translational Sciences (NCATS)
# An excerpt weighted towards active compounds, which were near 19% of everything screened.
# TDP1 block = qHTS Assay for Inhibitors of Tyrosyl-DNA Phosphodiesterase (TDP1); Tyrosyl-DNA phosphodiesterase 1 (Homo sapiens), Q9NUW8; recombinant TDP1, AlphaScreen DNA substrate cleavage; Potency, µM (top dose mostly 130 µM), for inactives: at the highest dose activity change, negative = inhibition, usual class: inhibitors; hit rate 0.28% among 350,000; also: potency is read from the fitted curve at half-maximal effect; % is scaled to controls: 0 for no effect and ±100 for the full control effect; nearly all actives have a fitted effect of over 40% in size
# Target sequence (Q9NUW8 whole entry, looked up): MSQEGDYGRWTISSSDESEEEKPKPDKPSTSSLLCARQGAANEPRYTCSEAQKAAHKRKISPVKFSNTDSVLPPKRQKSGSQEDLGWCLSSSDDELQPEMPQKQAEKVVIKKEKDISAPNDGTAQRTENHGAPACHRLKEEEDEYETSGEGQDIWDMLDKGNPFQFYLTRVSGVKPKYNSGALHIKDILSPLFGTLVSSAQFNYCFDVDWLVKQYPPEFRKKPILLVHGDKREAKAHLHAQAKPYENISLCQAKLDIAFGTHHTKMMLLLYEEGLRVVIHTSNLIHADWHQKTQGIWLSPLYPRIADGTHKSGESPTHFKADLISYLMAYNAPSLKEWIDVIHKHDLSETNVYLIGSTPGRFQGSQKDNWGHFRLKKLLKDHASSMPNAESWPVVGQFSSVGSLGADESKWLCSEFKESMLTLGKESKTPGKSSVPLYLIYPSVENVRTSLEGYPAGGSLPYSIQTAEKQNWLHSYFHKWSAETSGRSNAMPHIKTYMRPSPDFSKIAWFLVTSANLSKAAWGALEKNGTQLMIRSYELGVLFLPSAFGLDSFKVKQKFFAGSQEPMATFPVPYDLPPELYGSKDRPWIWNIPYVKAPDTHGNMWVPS
#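 Enzyme-compound mixtures sat 15 min at room temperature, followed by a 5 min reaction with 15 nM final substrate and 10 min with AlphaScreen beads. Recombinant human Tdp1 was used at 1 nM final.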
# TDP1 cell noCPT = qHTS for Inhibitors of human tyrosyl-DNA phosphodiesterase 1 (TDP1): qHTS in cells in absence of CPT | Potency, µM (titrated, usually from 46.2 µM), for the others: at the highest dose activity change, negative = growth inhibition, usual class: inhibitors | DT40 Tdp1-/- hTDP1 cells, no CPT, ATP luminescence, 48 h | AID 686978, 2013 | hit rate 15% among 420,000; also: potency is read from the fitted curve at half-maximal effect; % is scaled to controls: 0 for no effect and ±100 for the full control effect; nearly all actives have a fitted effect of over 55% in size
#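 A cellular qHTS used chicken DT40 cells lacking endogenous Tdp1 but carrying stably transfected human TDP1. Compounds were applied without camptothecin, and cell growth kinetics were judged by ATP-dependent luminescence after ≥48 hr.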
# IL-1B inflam inh = qHTS for Inhibitors of Inflammasome Signaling: IL-1-beta AlphaLISA Primary Screen | THP-1 LPS/ATP IL-1B secretion, AlphaLISA, 16 h; hits give low values | activity change, % at 57.5 µM | hit rate 4.7% among 360,000 | AID 743279, 2014; in the data active = activity change below about -50%; inconclusive = mostly about -30% to -49%; also: % is scaled to controls: 0 for no effect and ±100 for the full control effect
#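 THP-1 cells pretreated 1 hr with compounds (up to 57.5 uM final), then stimulated with LPS (250 ng/mL final) plus ATP (1.25 mM final); secreted IL-1B measured by AlphaLISA after 16 hr, decreased signal indicating inhibition.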
# DT40 TDP1 CPT = qHTS for Inhibitors of human tyrosyl-DNA phosphodiesterase 1 (TDP1): qHTS in cells in presence of CPT; chicken DT40 Tdp1-/-;hTDP1 cells + 20 nM CPT, ATP luminescence, 48 h; Potency, µM (highest dose often 46.2 µM), for inactives: top-dose activity change, negative = growth inhibition, most hits filed as inhibitors; hit rate 12% among 420,000; AID 686979, 2013; also: potency is read from the fitted curve at half-maximal effect; % is scaled to controls: 0 for no effect and ±100 for the full control effect; nearly all actives have a fitted effect of over 55% in size
#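 Cell growth measured by CellTiter-Glo luminescence after a minimum 48 h, 37 C compound exposure with 20 nM CPT in Tdp1-knockout DT40 cells stably expressing hTDP1, seeded 400/well; qHTS titration format.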
# HepG2 tox = qHTS for Inhibitors of TGF-b: Cytotox Counterscreen | HepG2 CAGA-GFP viability, ATP luminescence, 18 h | Potency, µM (top dose mostly 46.1 µM), inactives show at the highest dose activity change, negative = cytotoxicity, usual class: cytotoxic | hit rate 0.76% among 410,000 | AID 588856, 2011; also: potency is read from the fitted curve at half-maximal effect
#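 HepG2 CAGA-GFP cells (1000/well, DMEM with 1% FBS) received compound, then TGF-beta at 500 pg/mL final, and were incubated 18 hours at 37 degrees C. Viability was read by CellTiter-Glo luminescence. Media-only wells were set as complete cell-killing and DMSO as no toxicity.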
# TGFb SMAD3 inh = qHTS for Inhibitors of TGF-b; hit rate 1.2% among 410,000; Potency, µM (series often up to 46.1 µM), for the others: at the top dose activity, negative = inhibition, hits mostly inhibitors; HepG2 CAGA-GFP TGF-b/SMAD3 reporter, GFP fluorescence, 18 h; TGF-beta stimulated, 500 pg/mL final; also: potency is read from the fitted curve at half-maximal effect; % is scaled to controls: 0 for no effect and ±100 for the full control effect; nearly all actives have a fitted effect of over 65% in size
#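 Cell-based qHTS in HEPG2 carrying a CAGA-GFP Smad reporter; compounds added before 500 pg/mL final TGF-beta, 18 h incubation at 37 degrees C, GFP fluorescence quantified per cell by imaging cytometry.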
# * = called active by the depositor; ? = inconclusive; · = no result shown; [ ] = remark or other dose. Unless noted, calls follow the shape of the dose curve; as a rule, active = well fitted curve in the direction sought with a large enough effect; inconclusive = small, poorly fitted or top-dose-only effect, or another doubt; inactive = no such curve, though single readings can be large; an effect the other way counts as inactive or inconclusive.
SMILES,TDP1 block,TDP1 cell noCPT,IL-1B inflam inh,DT40 TDP1 CPT,HepG2 tox,TGFb SMAD3 inh
CCN(CC)C(=O)CSc1nc2c(sc(=S)n2-c2ccccc2)c(=O)n1Cc1ccco1,8.8%,?,-64.3*,23.1µM*,3.3%,-4.6%
CC(C)Cc1nnc(NC(=O)C2CC(=O)N(c3ccc4c(c3)OCCO4)C2)s1 (stereo not drawn),0.1%,-3.9%,7.8,0.7%,-21.0%,?
CCC1CN(C(=O)N2CCC(C(=O)NCc3ccccc3OC)CC2)c2ccccc2O1 (stereo not drawn),3.3%,?,-1.1,?,-16.2%,-25.0%
CC(=O)NCc1ccc(C(=O)CCl)cc1,-5.3%,?,-101.6*,4.11µM*,-30.9%,?
Cc1ccc2c(=O)cc(C(=O)Nc3sc4c(c3C(=O)NCc3ccco3)CCC4)oc2c1C,-3.7%,6.2%,·,0.9%,-4.3%,-11.2%
Clc1ccc(Nc2nc(Nc3ccc(Cl)cc3)nc(N3CCOCC3)n2)cc1,·,?,·,?,-12.8%,11.0%
CCOc1ccccc1Oc1cn[nH]c1-c1ccc(OCC(=O)NN)cc1O,·,-20.5%,-9.5,0.1%,3.5%,16.0%
CCCn1c(SCC(=O)Nc2cccnc2Cl)n[nH]c1=O,-1.5%,-5.0%,-7.8,-4.0%,-12.9%,-6.9%
COc1cccc(CNC(=O)c2ccc(CSc3nc4ccncc4n3Cc3cccc(C)c3)cc2)c1,5.9%,16.4µM*,·,20.6µM*,-18.7%,-51.7%
CCCCCCCNC(=O)CN1N=C(c2ccc(C)cc2)CCC1=O,·,-26.2%,0.0,-22.7%,-33.8%,-21.4%
COc1ccc(C2=NOC(Cn3nc(-c4ccccc4)cc3C(=O)NCc3cccc(C(F)(F)F)c3)C2)cc1 (stereo not drawn),2.6%,-28.4%,1.7,?,-28.1%,-28.8%
Cc1cc(C)c(NC(=O)COCc2cc(-c3cccs3)on2)c(C)c1,-1.2%,?,·,18.4µM*,-34.3%,-18.4%
O=C1[C@H]2[C@H]3[C@H](O)[C@H](O)C/C(=N/OCc4ccccc4)[C@@H]3CC[C@@H]2C(=O)N1Cc1ccc2c(c1)OCO2,9.0%[21 µM],·,·,·,·,·
Cc1cc(-c2ccnc(-n3ncc(C(=O)NCC4CCCN(C)C4)c3C3CC3)n2)c(C)s1 (stereo not drawn),·,-2.6%,·,5.5%,·,·
COc1ccc(NC(=O)C2CCCN(c3c4c(nc5ncnn35)CCC4)C2)cc1 (stereo not drawn),9.6%,23.1µM*,-1.0,14.6µM*,-20.5%,-23.6%
O=C(CCN1C(=O)C2C3C=CC(C3)C2C1=O)N1CCN(c2cccc(Cl)c2)CC1 (stereo not drawn),0.0%,16.4µM*,-1.4,16.4µM*,0.5%,8.1%
O=C(Nc1ccc(F)c(Cl)c1)C1CCN(C(=O)c2ccc(F)cc2)CC1,·,?,·,?,-24.8%,?
CCCCN(CC)C(=O)CCNS(=O)(=O)c1ccc2c(c1)c(=O)n(C)c(=O)n2C,3.8%,-27.7%,·,-12.2%,-7.1%,-21.1%
O=C(CSc1cccc2cccnc12)N1CCCC1,7.8%,5.17µM*,-115.9*,4.11µM*,15.8µM*,?
COc1ccc(N(Cc2cc3ccccc3[nH]c2=O)S(=O)(=O)c2ccccc2)cc1,·,18.4µM*,0.0,?,-18.3%,?
Cc1sc2ncnc(NCCN3CCOCC3)c2c1C,0.0%,18.4µM*,3.6,13µM*,7.9%,-17.5%
COC(=O)c1cc(-c2cccs2)nn1-c1ccccc1,2.3%,-13.7%,8.9,4.3%,-13.8%,-9.6%
CN(C)CCCN(C(=O)c1cccs1)c1nc(-c2ccccc2)cs1,-1.6%,?,?,?,-31.5%,19.3%
COc1ccc(CNC(=O)Nc2nc(C(N)Cc3ccc(C(F)(F)F)cc3)cs2)cc1 (stereo not drawn),·,20.6µM*,?,?,-94.1%,15.8µM*
NC(=O)c1cccc(-c2ccnc3c2CC(C(=O)Nc2ccccc2)O3)c1 (stereo not drawn),·,-9.8%,-16.6,-14.6%,0.6%,40.6%
SMILES,TDP1 block,TDP1 cell noCPT,IL-1B inflam inh,DT40 TDP1 CPT,HepG2 tox,TGFb SMAD3 inh
CC(C)C(=O)N1CCN(c2ccccc2NC(=O)c2cccc(Cl)c2)CC1,1.0%,16.4µM*,?,?,-18.7%,-1.2%
COc1cc2[nH]c(C(=O)N3CCN(c4ccccc4F)CC3)cc2c(OC)c1OC,·,?,-1.1,?,-0.7%,22.4%
CCN(C(=O)CCS(=O)(=O)c1cc2c(cc1Cl)NC(=O)CO2)c1ccccc1,·,-22.9%,2.2,-16.4%,-0.4%,-0.2%
CCN(C(=O)c1nn(-c2ccc(OC)c(Cl)c2)c(=O)c2c1c1ccccc1n2C)c1cc(OC)ccc1OC,7.0%,14.6µM*,·,?,-14.4%,-11.6%
Cn1c2ccccc2c(=O)c2cc(C#CC3(O)CCCCC3)ccc21,·,?,-52.6*,16.4µM*,-25.6%,6.7%
COc1ccccc1CNC(=O)c1cc(-c2ccccc2C)nn1CC1CC(c2cccnc2)=NO1 (stereo not drawn),0.7%,?,-25.7,?,-20.5%,-40.5%
O=C1c2oc3ccccc3c(=O)c2C(c2ccccc2F)N1Cc1ccc2c(c1)OCO2 (stereo not drawn),4.2%,?,·,-25.4%,-5.2%,4.9%
Cc1cccc(C(=O)N2CCC(=O)N(C(COCc3ccc(Cl)cc3)Cc3ccccc3)CC2)c1 (stereo not drawn),5.3%,20.6µM*,-27.6,20.6µM*,-17.8%,?
S=C(Nc1ccc(Cl)cc1)NC1CC2CCC(C1)N2Cc1ccccc1 (stereo not drawn),·,16.4µM*,-98.2*,23.1µM*,-38.2%,?
O=C(NCCc1ccccc1)C(=O)NCC(c1cccs1)S(=O)(=O)c1cccs1 (stereo not drawn),5.2%,?,·,16.4µM*,-19.9%,9.3%
CCOc1ccc(CNC(=O)CSc2c3c(nc4ccc(Cl)cc24)CCCC3)cc1,2.3%,-25.4%,·,-28.4%,-20.0%,-8.5%
c1cnn(-c2nc(N3CCOCC3)nc(N3CCOCC3)n2)c1,5.9%,5.8µM*,?,6.51µM*,-32.9%,-7.6%
NC(CCC(=O)N[C@@H](CS)C(=O)NCC(=O)O)C(=O)O (stereo partly drawn),9.6%[56.1 µM],·,·,·,·,·
CCOc1ccc(CCNC(=O)c2c(C)noc2C)cc1OCC,·,-1.5%,-5.1,-0.2%,3.0%,-3.1%
O=C(Oc1ccc(C(=S)N2CCC(O)CC2)cc1)c1ccc(Cl)cc1,-5.1%,-6.0%,6.0,23.8%,0.3%,9.1%
